Laboratory results as given in article PMC9911399, “Two distinct binding modes provide the RNA-binding protein RbFox with extraordinary sequence specificity”.
Positions count from the first letter of the chain named. In all, about 16,000 sequences were measured (“ka relative to ugcaugu”: median about 0.0091, highest 2% from about 0.032 on). Only a selection was taken, and the highest values are over-represented in it overall.

T1: RBFOX1 RRM (Homo sapiens, UniProt Q9NWB1 109-208)
T1 sequence: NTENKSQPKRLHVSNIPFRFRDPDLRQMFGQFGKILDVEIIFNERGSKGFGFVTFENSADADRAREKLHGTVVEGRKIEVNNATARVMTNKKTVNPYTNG

B1: AAUAAUA (DNA:RNA)
RNA: GGGAGACCGGAAUUCAGAUUGUCCAAUAAUAUUAAAUCCCGUCGUAGCCACCA
DNA 1: CAATCTGAATTCCGGTCTCCC
DNA 2: TGGTGGCTACGACGGGATT
B2: GCGUGUG (DNA:RNA)
RNA: B1 RNA with A25G, A26C, U27G, A28U, A29G, A31G
DNA 1: CAATCTGAATTCCGGTCTCCC
DNA 2: TGGTGGCTACGACGGGATT
B3: UCUAACG (DNA:RNA)
RNA: B1 RNA with A25U, A26C, U30C, A31G
DNA 1: CAATCTGAATTCCGGTCTCCC
DNA 2: TGGTGGCTACGACGGGATT
B4: UCCCUGA (DNA:RNA)
RNA: B1 RNA with A25U, A26C, U27C, A28C, A29U, U30G
DNA 1: CAATCTGAATTCCGGTCTCCC
DNA 2: TGGTGGCTACGACGGGATT
B5: UCAAAGA (DNA:RNA)
RNA: B1 RNA with A25U, A26C, U27A, U30G
DNA 1: CAATCTGAATTCCGGTCTCCC
DNA 2: TGGTGGCTACGACGGGATT
B6: UGCAGCC (DNA:RNA)
RNA: B1 RNA with A25U, A26G, U27C, A29G, U30C, A31C
DNA 1: CAATCTGAATTCCGGTCTCCC
DNA 2: TGGTGGCTACGACGGGATT
B7: CGUUGGA (DNA:RNA)
RNA: B1 RNA with A25C, A26G, A28U, A29G, U30G
DNA 1: CAATCTGAATTCCGGTCTCCC
DNA 2: TGGTGGCTACGACGGGATT
B8: GGACCUA (DNA:RNA)
RNA: B1 RNA with A25G, A26G, U27A, A28C, A29C
DNA 1: CAATCTGAATTCCGGTCTCCC
DNA 2: TGGTGGCTACGACGGGATT
B9: GGGUCUU (DNA:RNA)
RNA: B1 RNA with A25G, A26G, U27G, A28U, A29C, A31U
DNA 1: CAATCTGAATTCCGGTCTCCC
DNA 2: TGGTGGCTACGACGGGATT
B10: GGGGUCU (DNA:RNA)
RNA: GGGAGACCGGAAUUCAGAUUGUCCGGGGUCUUUAAAUCCCGUCGUAGCCACCA
DNA 1: CAATCTGAATTCCGGTCTCCC
DNA 2: TGGTGGCTACGACGGGATT
B11: CGGGGUC (DNA:RNA)
RNA: B10 RNA with G25C, U29G, C30U, U31C
DNA 1: CAATCTGAATTCCGGTCTCCC
DNA 2: TGGTGGCTACGACGGGATT
B12: GGGGGUC (DNA:RNA)
RNA: B10 RNA with U29G, C30U, U31C
DNA 1: CAATCTGAATTCCGGTCTCCC
DNA 2: TGGTGGCTACGACGGGATT
B13: CGGGUCU (DNA:RNA)
RNA: B10 RNA with G25C
DNA 1: CAATCTGAATTCCGGTCTCCC
DNA 2: TGGTGGCTACGACGGGATT
B14: CCGGGUC (DNA:RNA)
RNA: B10 RNA with G25C, G26C, U29G, C30U, U31C
DNA 1: CAATCTGAATTCCGGTCTCCC
DNA 2: TGGTGGCTACGACGGGATT
B15: UACCUCU (DNA:RNA)
RNA: B10 RNA with G25U, G26A, G27C, G28C
DNA 1: CAATCTGAATTCCGGTCTCCC
DNA 2: TGGTGGCTACGACGGGATT
B16: CUGGGAG (DNA:RNA)
RNA: B10 RNA with G25C, G26U, U29G, C30A, U31G
DNA 1: CAATCTGAATTCCGGTCTCCC
DNA 2: TGGTGGCTACGACGGGATT
B17: GUUAGAA (DNA:RNA)
RNA: B1 RNA with A25G, A26U, A29G, U30A
DNA 1: CAATCTGAATTCCGGTCTCCC
DNA 2: TGGTGGCTACGACGGGATT
B18: AGUGUCU (DNA:RNA)
RNA: B10 RNA with G25A, G27U
DNA 1: CAATCTGAATTCCGGTCTCCC
DNA 2: TGGTGGCTACGACGGGATT
B19: AGAUAUU (DNA:RNA)
RNA: B1 RNA with A26G, U27A, A28U, A31U
DNA 1: CAATCTGAATTCCGGTCTCCC
DNA 2: TGGTGGCTACGACGGGATT
B20: AGUGGUA (DNA:RNA)
RNA: B1 RNA with A26G, A28G, A29G
DNA 1: CAATCTGAATTCCGGTCTCCC
DNA 2: TGGTGGCTACGACGGGATT
B21: GGGGCAA (DNA:RNA)
RNA: B10 RNA with U29C, C30A, U31A
DNA 1: CAATCTGAATTCCGGTCTCCC
DNA 2: TGGTGGCTACGACGGGATT
B22: GGGCAGU (DNA:RNA)
RNA: B10 RNA with G28C, U29A, C30G
DNA 1: CAATCTGAATTCCGGTCTCCC
DNA 2: TGGTGGCTACGACGGGATT
B23: CGGGCAA (DNA:RNA)
RNA: B10 RNA with G25C, U29C, C30A, U31A
DNA 1: CAATCTGAATTCCGGTCTCCC
DNA 2: TGGTGGCTACGACGGGATT
B24: GGGCAAA (DNA:RNA)
RNA: B10 RNA with G28C, U29A, C30A, U31A
DNA 1: CAATCTGAATTCCGGTCTCCC
DNA 2: TGGTGGCTACGACGGGATT
B25: GGGGCAG (DNA:RNA)
RNA: B10 RNA with U29C, C30A, U31G
DNA 1: CAATCTGAATTCCGGTCTCCC
DNA 2: TGGTGGCTACGACGGGATT
B26: CGGGCAG (DNA:RNA)
RNA: B10 RNA with G25C, U29C, C30A, U31G
DNA 1: CAATCTGAATTCCGGTCTCCC
DNA 2: TGGTGGCTACGACGGGATT
B27: CCAUAAU (DNA:RNA)
RNA: B1 RNA with A25C, A26C, U27A, A28U, U30A, A31U
DNA 1: CAATCTGAATTCCGGTCTCCC
DNA 2: TGGTGGCTACGACGGGATT
B28: CCUAAGA (DNA:RNA)
RNA: B1 RNA with A25C, A26C, U30G
DNA 1: CAATCTGAATTCCGGTCTCCC
DNA 2: TGGTGGCTACGACGGGATT
B29: GUAGGGA (DNA:RNA)
RNA: B10 RNA with G26U, G27A, U29G, C30G, U31A
DNA 1: CAATCTGAATTCCGGTCTCCC
DNA 2: TGGTGGCTACGACGGGATT
B30: CUCCGUG (DNA:RNA)
RNA: B1 RNA with A25C, A26U, U27C, A28C, A29G, A31G
DNA 1: CAATCTGAATTCCGGTCTCCC
DNA 2: TGGTGGCTACGACGGGATT
B31: CGGUUAU (DNA:RNA)
RNA: B10 RNA with G25C, G28U, C30A
DNA 1: CAATCTGAATTCCGGTCTCCC
DNA 2: TGGTGGCTACGACGGGATT

Target: T1, RBFOX1 RRM
Test: EMSA; HiTS-Eq, 1 nM pool, 10 min; buffer printed only for the single-RNA assays: 10 mM Tris pH 7.5, 150 mM NaCl, 3.4 mM EDTA, 0.001% NP-40, 30 C
Conditions: tags: His6 N-terminal (pET28a); label: 5' 32P
Summary of the method: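 Purified RbFox RRM, wild type or mutant, was incubated for 10 min in 50 µL with 1 nM of a 5′-radiolabelled RNA pool carrying 7 randomized nucleotides, whose flanks were annealed to DNA oligonucleotides, over a series of increasing protein concentrations. Unbound RNA was resolved on 8% native PAGE, cut out, reverse-transcribed, barcoded by PCR and sequenced on an Illumina HiSeq 2500. Relative association constants were derived from changes in read counts for each RNA species versus the control reaction and normalised to the cognate motif.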

Compared with B1, B2 is higher in binding signal: 0.000771 KA relative to UGCAUGU for the first, 0.0222 KA relative to UGCAUGU for the second.

First: B3
Second: B4
The binding signal of the first is lower: 0.00601 KA relative to UGCAUGU for the first, 0.00782 KA relative to UGCAUGU for the second.

First: B5
Second: B6
The binding signal of the first is lower: 0.00287 KA relative to UGCAUGU for the first, 0.0108 KA relative to UGCAUGU for the second.

First: B7
Second: B8
The binding signal of the first is higher: 0.00714 KA relative to UGCAUGU for the first, 0.0035 KA relative to UGCAUGU for the second.

First: B9
Second: B10
The binding signal of the first is lower: 0.00918 KA relative to UGCAUGU for the first, 0.0436 KA relative to UGCAUGU for the second.

First: B11
Second: B12
The binding signal of the first is higher: 0.0407 KA relative to UGCAUGU for the first, 0.0306 KA relative to UGCAUGU for the second.

First: B13
Second: B14
The binding signal of the first is higher: 0.0296 KA relative to UGCAUGU for the first, 0.0244 KA relative to UGCAUGU for the second.

First: B15
Second: B16
The binding signal of the first is lower: 0.00134 KA relative to UGCAUGU for the first, 0.0142 KA relative to UGCAUGU for the second.

Compared with B17, B18 is lower in binding signal: 0.0142 KA relative to UGCAUGU for the first, 0.0109 KA relative to UGCAUGU for the second.

First: B19
Second: B20
The binding signal of the first is lower: 0.00865 KA relative to UGCAUGU for the first, 0.0144 KA relative to UGCAUGU for the second.

First: B21
Second: B22
The binding signal of the first is higher: 0.032 KA relative to UGCAUGU for the first, 0.0161 KA relative to UGCAUGU for the second.

First: B23
Second: B24
The binding signal of the first is higher: 0.0227 KA relative to UGCAUGU for the first, 0.0043 KA relative to UGCAUGU for the second.

First: B25
Second: B26
The binding signal of the first is higher: 0.0491 KA relative to UGCAUGU for the first, 0.0252 KA relative to UGCAUGU for the second.

Compared with B27, B28 is higher in binding signal: 0.00169 KA relative to UGCAUGU for the first, 0.00773 KA relative to UGCAUGU for the second.

First: B29
Second: B30
The binding signal of the first is lower: 0.00497 KA relative to UGCAUGU for the first, 0.0111 KA relative to UGCAUGU for the second.

For B31, the binding signal was 0.0102 KA relative to UGCAUGU.
